From PubChem
M1 antag – antagonists of rat M1 muscarinic receptor; B-score at 10 µM; 64,000 compounds, 3.4% hits; Muscarinic acetylcholine receptor M1 (Rattus norvegicus), P08482; CHO-M1 cells, Fluo-4 calcium, ACh EC80 antagonist mode; hits give low values;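 active = calcium fluorescence response, raw or row-and-column corrected B-score, differing from the plate sample mean either way at a set confidence level, mostly lower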
Target sequence (P08482 whole entry, looked up): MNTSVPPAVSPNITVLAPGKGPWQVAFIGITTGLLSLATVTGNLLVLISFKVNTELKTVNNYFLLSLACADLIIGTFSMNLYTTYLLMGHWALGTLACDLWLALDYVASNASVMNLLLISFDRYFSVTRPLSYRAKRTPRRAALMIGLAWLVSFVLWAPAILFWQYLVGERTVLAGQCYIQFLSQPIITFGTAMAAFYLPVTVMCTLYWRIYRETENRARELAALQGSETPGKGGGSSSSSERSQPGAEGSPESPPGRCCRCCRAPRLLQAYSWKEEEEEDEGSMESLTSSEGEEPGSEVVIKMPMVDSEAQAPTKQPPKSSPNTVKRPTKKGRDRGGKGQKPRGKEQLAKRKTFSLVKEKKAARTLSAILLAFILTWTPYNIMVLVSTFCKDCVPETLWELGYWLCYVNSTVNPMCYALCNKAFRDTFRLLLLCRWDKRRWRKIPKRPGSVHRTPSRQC
Cav3 T inh – Cav3.2 calcium influx blockers – cell-based, Fluo-4 calcium fluorescence, FDSS, MLSMR library, primary screen. Voltage-dependent T-type calcium channel subunit alpha-1H (Homo sapiens), O95180. Cav3.2-expressing cells; hits give low values. B-score at 10 µM. 100,000 compounds, 4% hits;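 active = single-dose well whose peak fluorescence ratio is a statistical outlier from its plate by either plate-standardised score or position-corrected B-score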
Her2 expr inh – inhibitors of Her2 protein expression, primary screen, SKBR-3 cells, AlphaScreen, 66K library; Receptor tyrosine-protein kinase erbB-2 (Homo sapiens), P04626; SKBR-3 HER2 protein level, 18-24 h; hits give low values; HER2 level % of control, % at 10 µM; 65,000 compounds, 0.69% hits; AID 645, 2007;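 active = HER2 level under 5% of the carrier-only control; inconclusive = no clear call, values can overlap the other calls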;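 also: 100% = DMSO carrier and 0% = 500 nM PU-H71 HSP90 inhibitor; lower value means stronger loss of Her2 protein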
PLAP act – PLAP enzyme activators, biochemical, luminescence, HTS; purified PLAP enzyme, luminescent substrate read-out; hits give high values; 96,000 compounds, 1.2% hits; activation fold at 20 µM; Alkaline phosphatase, placental type (Homo sapiens), P05187; AID 696, 2007; in the data active = activation fold above about 2
M1 ag – M1 muscarinic receptor agonists, primary screen, CHO-M1 cells, Fluo-4 calcium, agonist mode; Muscarinic acetylcholine receptor M1; Fluo-4 calcium fluorescence; hits give high values; B-score at 10 µM; 64,000 compounds, 3% hits;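 active = fluorescence rise, raw or as B-score row- and column-corrected plate score, outside the 99.7% band of its plate's samples, either direction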
M1 agonist conf – rat M1 muscarinic receptor agonists, confirmation, CHO-M1 cells, Fluo-4 calcium, duplicate retest; shares compounds with M1 ag; Fluo-4 calcium fluorescence, agonist mode; actives lie on both sides; fluorescence change (max-min) at 10 µM; 1,700 compounds, 19% hits;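 active = fluorescence change differs from the solvent-only DMSO control mean at a set confidence level in both duplicate runs; inconclusive = differs from solvent-only control mean in just one of two runs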;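 also: an EC20 dose of acetylcholine follows compound addition during the same imaging run; raw fluorescence intensity difference in instrument units with no normalization to controls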
M4 ag counter – agonist activity at rat M4 receptor, confirmation, counter-screen for M1 allosteric modulator project, cell-based, agonist mode. shares compounds with M1 ag. CHO M4/Gqi5 cells, Fluo-4 calcium fluorescence; actives lie on both sides. fluorescence change (max-min) at 10 µM. 1,700 compounds, 9% hits. AID 1741, 2009;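 active = fluorescence change differing from the plate's solvent-only control wells at 99.7% confidence in both duplicates, whether higher or lower; inconclusive = differs from solvent controls in only one of two duplicates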
An asterisk follows results filed as active; ? = inconclusive; · = no result given. An excerpt weighted towards active compounds, which were near 7.9% of everything screened.

SMILES	M1 antag	Cav3 T inh	Her2 expr inh	PLAP act	M1 ag	M1 agonist conf	M4 ag counter
Cc1ccc2nc(SCC(=O)Nc3c(C)n(C)n(-c4ccccc4)c3=O)[nH]c2c1	-0.041	0.53	82	1.8	2.9*	-7.1	-32
O=C(CN1CCN(S(=O)(=O)c2cc(Cl)ccc2Cl)CC1)Nc1ccc2c(c1)OCCO2	0.58	·	82	1.5	4.1*	-31*	?
CCN1CCN(c2nc(C)nc3c2sc(=S)n3C)CC1	-0.2	-0.078	73	1.2	-2.6*	-11	-24
CCOC(=O)CC(=O)CSc1nc2ccccc2c(=O)n1-c1ccc(C(=O)N2CCOCC2)cc1	0.064	-3.3	95	1.3	0.39	·	·
O=C(Nc1ccc(F)cc1)N(Cc1ccco1)Cc1cc2cc3c(cc2[nH]c1=O)OCO3	0.79	0.32	118	0.9	-2.5*	-13	-22
CC(=O)OCC1OC(Sc2cccc3cccnc23)C(OC(C)=O)C(OC(C)=O)C1OC(C)=O (centres undefined)	·	2	·	1.5	·	·	·
CCc1ccccc1N(C(=O)CCC(=O)Nc1cc(C)on1)C(C(=O)NC1CCCC1)c1ccco1 (centres undefined)	0.45	-2.3	143	1.4	0.51	·	·
Cc1ccccc1CS(=O)(=O)CCC(=O)NCc1ccccn1	0.55	0.076	82	0.9	1.2	·	·
CCOC(=O)C1=C(C)NC(C)=C(C(=O)OCC)C1c1ccc(OC)cc1	-0.018	·	94	1.3	1.9*	1.3	-23
CCOC(=O)c1nc2sc3c(c2c(=O)[nH]1)CCCC3	-0.013	-0.24	68	1	-0.12	·	·
CC(=O)N(c1ccccc1)c1c(F)c(F)c(F)c(F)c1F	0.21	-0.014	110	0.9	3.9*	-7.2	-0.88
CCN(CC)CCN(Cc1cc2cc3c(cc2[nH]c1=O)OCCO3)C(=O)NC1CCCCC1	-0.5	-0.58	93	0.8	-0.16	·	·
COc1cccc(Cn2nnc(C(=O)NCc3ccc(F)cc3)c2N)c1	-0.42	-3.6	77	0.8	-1.4	·	·
CC1CCN(C(=O)CCc2ccc(S(=O)(=O)NC(C)C)cc2)CC1	·	-3	·	1.5	·	·	·
CCOC(=O)c1cc2c(=O)n3ccccc3nc2n(CCOC)c1=NC(=O)c1ccncc1	0.069	·	74	1.2	2.2*	-12	-34
Cc1ccccc1NC(=O)/C(=C/c1ccco1)c1ccccc1	·	-1.7	·	0.8	·	·	·
CCOC(=O)C1=C(N)Oc2cc(C)n(CCc3ccc(OC)c(OC)c3)c(=O)c2C1c1cccnc1 (centres undefined)	-0.65	0.79	112	1.8	8.5*	?	-67
CCCN(CCC)C(=O)CSc1nc2n[nH]c(C)c2c(=N)n1-c1ccc(OC)cc1	-0.14	·	69	·	0.47	·	·
O=C(Nc1ccc(CCC(=O)N2CCCC2)cc1)c1ncn[nH]1	-0.0062	0.3	86	1	1.8*	6.1	-9.7
O=C(NCCc1ccc(Cl)cc1)C1CCN(S(=O)(=O)N2CCCCC2)CC1	-0.63	-0.007	121	1	1.9*	?	-72
Cc1ccc(N2CC(C(=O)Nc3ccccn3)CC2=O)cc1 (centres undefined)	0.31	-0.78	109	0.9	4.6*	?	-80
CCOc1ccc2[nH]c3c(N4CCN(c5ccccn5)CC4)ncnc3c2c1	-1	-0.14	66	0.7	-0.35	·	·
CCC(C)NS(=O)(=O)c1ccc(OCC(=O)N2CCC(C)CC2)cc1 (centres undefined)	·	0.35	·	·	·	·	·
COc1ccc(C(=O)COC(=O)CCn2nnc(-c3cccs3)n2)cc1	0.33	·	104	0.8	-0.019	·	·
CCOC(=O)C1CCN(C(=O)C2c3ccccc3C(=O)N(C)C2c2ccc(OC)cc2)CC1 (centres undefined)	-0.71	2.2	367	1.5	10*	?	-39
SMILES	M1 antag	Cav3 T inh	Her2 expr inh	PLAP act	M1 ag	M1 agonist conf	M4 ag counter
Cc1cc(Nc2ccc(Cl)cc2)n(-c2ccccc2)n1	·	0.63	·	0.9	·	·	·
O=C1C2C3c4ccccc4C(c4ccccc43)C2C(=O)N1Cc1cccnc1 (centres undefined)	·	0.51	·	0.9	·	·	·
CN(C)c1ccc(C2C=C(c3ccc(Cl)cc3OC(F)F)Nc3ncnn32)cc1 (centres undefined)	0.012	-5.9*	29	1.2	18*	85*	60
CCOC(=O)N1CCN(C(=O)CSc2nc3ccccc3c(=O)n2-c2ccccc2)CC1	0.53	·	86	1.6	3.8*	?	?
COCCNC(=O)C1CCN(S(=O)(=O)c2ccccc2)CC1	0.17	0.015	107	1	0.088	·	·
CCCC(=O)c1ccc(N2CCN(C(=O)c3ccccc3)CC2)c(F)c1	-2.4	0.28	84	1.4	4.1*	0.12	-42
O=C(CC1CCCC1)OCn1nnc2ccccc2c1=O	-0.39	0.038	83	0.9	0.25	·	·
O=C(c1ccc(Cn2c(=O)[nH]c3ccccc3c2=O)cc1)N1CCN(c2ccccn2)CC1	-1	-1.5	99	1.4	3.8*	-7.7	-20
O=C(CCCc1nc(-c2ccc(Cl)cc2)no1)N1CCOCC1	-0.65	1	101	·	-2.5*	?	-90*
CC(C)n1nc(Cc2cccc3ccccc23)c(C#N)c1N	·	-0.55	·	·	·	·	·
Cc1nc2sc3c(NCc4ccco4)ncnc3c2c2c1COC(C)(C)C2	0.36	-0.38	57	·	1.1	·	·
Cc1ccc2occ(C(c3nnnn3C3CCCC3)N3CCN(C(=O)c4ccco4)CC3)c(=O)c2c1 (centres undefined)	-2	0.71	103	1.6	2.7*	?	?
O=C(c1cc(-c2ccccc2)nc2ccccc12)N1CCN(c2ccccn2)CC1	-1.2	-3.1	102	1.5	4.1*	-16	-41
N#C/C(C(=O)Oc1ccccc1)=C1/Nc2ccccc2-c2ccccc21	·	-1.3	·	1	·	·	·
c1ccc(CN2CCN(c3ncnc4c3[nH]c3ccccc34)CC2)cc1	-2.7*	-3.3	71	1.3	3.9*	-1.9	?
CCCn1c(N)nc2ccccc21	·	·	·	0.8	·	·	·
Cc1ccc(C(=O)N2CCN(Cc3ccc4c(c3)OCO4)CC2)o1	·	-0.41	·	1	·	·	·
Cc1cc2oc(=O)cc(CN3CCCCC3)c2cc1C(C)C	-0.058	-4.7*	86	0.8	11*	?	-22
CC(=O)N1CCc2cc(C(=O)CN3CCN(c4cccc(Cl)c4)CC3)ccc21	-3*	0.33	106	1.4	5.9*	22	16
CC(C)n1c(N2CCN(CC(=O)Nc3ccc4c(c3)OCCO4)CC2)nc2ccccc21	-1.2	-3	96	1.7	4*	-22*	?
